Experimental data published in article PMC7862700, “An all-to-all approach to the identification of sequence-specific readers for epigenetic DNA modifications on cytosine”.

Assays:
Test in all cases: DAPPL (digital affinity profiling via proximity ligation, sequencing); 10 mM Tris-HCl pH 7.5, 50 mM NaCl, 1 mM DTT, 4% glycerol, room temperature, 30 min; GST-TFs on glutathione beads, 16-mer random dsDNA library, 0.1% formaldehyde crosslink after washing; high values mean tight binding
[1] = biological target: T1, FLI1 (Homo sapiens, UniProt Q01543 1-452); conditions: protein: recombinant; tags: N-terminal GST; dsDNA, one strand shown
T1 sequence: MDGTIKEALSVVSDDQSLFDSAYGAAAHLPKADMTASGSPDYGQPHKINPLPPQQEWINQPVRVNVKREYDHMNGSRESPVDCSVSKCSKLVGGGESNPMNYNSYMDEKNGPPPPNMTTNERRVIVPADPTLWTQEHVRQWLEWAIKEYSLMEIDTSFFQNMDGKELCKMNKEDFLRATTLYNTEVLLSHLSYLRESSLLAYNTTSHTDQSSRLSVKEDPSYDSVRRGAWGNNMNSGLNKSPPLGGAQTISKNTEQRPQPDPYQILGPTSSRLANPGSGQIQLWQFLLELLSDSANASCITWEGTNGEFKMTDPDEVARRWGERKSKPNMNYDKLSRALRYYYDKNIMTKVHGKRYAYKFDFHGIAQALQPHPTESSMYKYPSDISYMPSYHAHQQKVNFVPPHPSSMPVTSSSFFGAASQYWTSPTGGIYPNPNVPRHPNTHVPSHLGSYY
Procedure, shortened: (§1)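 After expression in yeast as GST fusions, human transcription factors were bound to glutathione beads, DNA-barcoded and mixed with a tag-only sample. The pools were incubated with 200 nmole of a 16-mer random double-stranded DNA library in Tris/NaCl/DTT/glycerol buffer (30 min, room temperature), washed and crosslinked with 0.1% formaldehyde. Proximity ligation with BsaI/T4 ligase ran for 1 h at 37 °C, before PCR amplification and sequencing on an Illumina NextSeq500. Binding signal is a hexamer's read frequency for a factor divided by its frequency for the tag-only sample.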

[2] = biological target: T2, ELK1 (Homo sapiens, UniProt P19419 1-428); conditions: protein: recombinant; tags: N-terminal GST; dsDNA, one strand shown
T2 sequence: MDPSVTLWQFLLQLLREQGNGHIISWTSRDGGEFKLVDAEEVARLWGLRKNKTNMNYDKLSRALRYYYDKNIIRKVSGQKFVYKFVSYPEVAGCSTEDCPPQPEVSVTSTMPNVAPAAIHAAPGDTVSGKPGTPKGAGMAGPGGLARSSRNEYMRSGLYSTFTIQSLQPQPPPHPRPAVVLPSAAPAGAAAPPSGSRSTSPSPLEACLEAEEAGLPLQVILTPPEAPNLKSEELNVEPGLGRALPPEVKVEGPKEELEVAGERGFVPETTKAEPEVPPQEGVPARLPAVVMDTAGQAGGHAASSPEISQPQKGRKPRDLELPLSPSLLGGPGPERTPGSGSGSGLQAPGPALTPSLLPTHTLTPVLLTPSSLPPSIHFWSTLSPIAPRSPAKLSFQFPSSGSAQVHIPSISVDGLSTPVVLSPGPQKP
Procedure, shortened: as §1

[3] = biological target: T3, GABPA (Homo sapiens, UniProt Q06546 1-454); conditions: protein: recombinant; tags: N-terminal GST; dsDNA, one strand shown
T3 sequence: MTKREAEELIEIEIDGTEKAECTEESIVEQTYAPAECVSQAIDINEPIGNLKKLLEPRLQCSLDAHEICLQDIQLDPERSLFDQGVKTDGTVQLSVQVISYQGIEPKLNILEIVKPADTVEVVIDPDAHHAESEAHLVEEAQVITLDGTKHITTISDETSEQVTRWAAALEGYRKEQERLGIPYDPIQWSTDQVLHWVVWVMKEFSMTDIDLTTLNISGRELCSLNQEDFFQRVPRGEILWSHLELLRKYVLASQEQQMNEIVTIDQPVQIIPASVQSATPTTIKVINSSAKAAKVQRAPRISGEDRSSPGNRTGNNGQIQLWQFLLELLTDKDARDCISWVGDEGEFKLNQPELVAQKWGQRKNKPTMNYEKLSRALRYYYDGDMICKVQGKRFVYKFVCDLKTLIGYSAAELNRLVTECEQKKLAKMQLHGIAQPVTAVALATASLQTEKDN
Procedure, shortened: as §1

[4] = biological target: T4, ERG (Homo sapiens, UniProt P11308 1-479); conditions: protein: recombinant; tags: N-terminal GST; dsDNA, one strand shown
T4 sequence: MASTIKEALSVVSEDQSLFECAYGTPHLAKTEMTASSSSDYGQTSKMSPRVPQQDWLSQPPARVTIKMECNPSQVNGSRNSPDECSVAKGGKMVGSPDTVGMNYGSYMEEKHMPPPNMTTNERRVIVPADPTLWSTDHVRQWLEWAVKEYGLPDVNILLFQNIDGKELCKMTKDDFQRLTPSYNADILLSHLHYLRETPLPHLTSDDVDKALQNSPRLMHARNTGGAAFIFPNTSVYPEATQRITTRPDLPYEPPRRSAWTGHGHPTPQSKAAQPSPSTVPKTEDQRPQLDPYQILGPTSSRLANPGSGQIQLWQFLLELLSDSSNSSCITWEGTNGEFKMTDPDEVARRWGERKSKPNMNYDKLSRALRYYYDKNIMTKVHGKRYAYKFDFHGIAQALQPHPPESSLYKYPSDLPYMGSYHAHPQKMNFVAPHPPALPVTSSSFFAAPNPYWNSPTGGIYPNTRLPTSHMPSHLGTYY
Procedure, shortened: as §1

[5] = biological target: ELF1 (Homo sapiens, UniProt P32519 1-619); conditions: protein: recombinant; tags: N-terminal GST; dsDNA, one strand shown
Procedure, shortened: as §1

[6] = biological target: T5, EHF (Homo sapiens, UniProt Q9NZC4 1-300); conditions: protein: recombinant; tags: N-terminal GST; dsDNA, one strand shown
T5 sequence: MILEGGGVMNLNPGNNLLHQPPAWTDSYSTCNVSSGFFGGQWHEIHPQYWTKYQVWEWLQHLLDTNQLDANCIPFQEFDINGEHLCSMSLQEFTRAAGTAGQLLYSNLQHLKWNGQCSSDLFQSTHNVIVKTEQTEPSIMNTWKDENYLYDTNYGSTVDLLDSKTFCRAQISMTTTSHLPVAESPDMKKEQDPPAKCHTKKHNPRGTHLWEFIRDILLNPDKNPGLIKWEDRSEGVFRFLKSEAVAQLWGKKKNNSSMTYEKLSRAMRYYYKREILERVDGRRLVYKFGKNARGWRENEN
Procedure, shortened: as §1

[7] = biological target: SPI1 (Homo sapiens, UniProt P17947 1-270); conditions: protein: recombinant; tags: N-terminal GST; dsDNA, one strand shown
Procedure, shortened: as §1

[8] = biological target: SPIB (Homo sapiens, UniProt Q01892 1-262); conditions: protein: recombinant; tags: N-terminal GST; dsDNA, one strand shown
Procedure, shortened: as §1

[9] = biological target: T6, ELK3 (Homo sapiens, UniProt P41970 1-407); conditions: protein: recombinant; tags: N-terminal GST; dsDNA, one strand shown
T6 sequence: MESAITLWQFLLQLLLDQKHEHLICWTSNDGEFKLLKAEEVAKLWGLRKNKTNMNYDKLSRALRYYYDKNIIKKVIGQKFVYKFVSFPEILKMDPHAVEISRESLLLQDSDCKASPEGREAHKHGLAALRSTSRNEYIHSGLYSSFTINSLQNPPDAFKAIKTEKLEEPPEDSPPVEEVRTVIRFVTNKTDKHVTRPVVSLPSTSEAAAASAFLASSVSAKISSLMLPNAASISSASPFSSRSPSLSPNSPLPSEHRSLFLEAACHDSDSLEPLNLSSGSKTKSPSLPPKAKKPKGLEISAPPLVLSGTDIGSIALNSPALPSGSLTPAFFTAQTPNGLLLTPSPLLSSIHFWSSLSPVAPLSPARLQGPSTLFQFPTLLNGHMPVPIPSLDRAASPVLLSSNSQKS
Procedure, shortened: as §1

[10] = biological target: T7, FEV (Homo sapiens, UniProt Q99581 1-238); conditions: protein: recombinant; tags: N-terminal GST; dsDNA, one strand shown
T7 sequence: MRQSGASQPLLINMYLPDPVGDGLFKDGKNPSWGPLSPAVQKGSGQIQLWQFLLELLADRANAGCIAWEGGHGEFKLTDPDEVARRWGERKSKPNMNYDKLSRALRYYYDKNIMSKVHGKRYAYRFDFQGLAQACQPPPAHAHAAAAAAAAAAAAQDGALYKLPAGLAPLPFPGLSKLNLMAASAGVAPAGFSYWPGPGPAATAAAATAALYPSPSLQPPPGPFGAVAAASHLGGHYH
Procedure, shortened: as §1

[11] = biological target: ETV5 (Homo sapiens, UniProt P41161 1-510); conditions: protein: recombinant; tags: N-terminal GST; dsDNA, one strand shown
Procedure, shortened: as §1

[12] = biological target: HSF1 (Homo sapiens, UniProt Q00613 1-529); conditions: protein: recombinant; tags: N-terminal GST; chain copies: 3; dsDNA, one strand shown
Procedure, shortened: as §1

[13] = biological target: T8, SPIC (Homo sapiens, UniProt Q8N5J4 1-248); conditions: protein: recombinant; tags: N-terminal GST; dsDNA, one strand shown
T8 sequence: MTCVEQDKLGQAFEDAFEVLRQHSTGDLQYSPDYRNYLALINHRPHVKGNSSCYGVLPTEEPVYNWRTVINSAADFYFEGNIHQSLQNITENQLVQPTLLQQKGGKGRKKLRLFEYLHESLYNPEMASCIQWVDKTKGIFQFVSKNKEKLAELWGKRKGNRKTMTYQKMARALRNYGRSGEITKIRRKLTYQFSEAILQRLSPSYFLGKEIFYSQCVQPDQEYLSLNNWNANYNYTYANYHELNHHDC
Procedure, shortened: as §1

[14] = biological target: ELF4 (Homo sapiens, UniProt Q99607 1-663); conditions: protein: recombinant; tags: N-terminal GST; dsDNA, one strand shown
Procedure, shortened: as §1

[15] = biological target: T9, ELK4 (Homo sapiens, UniProt P28324-2 1-405); conditions: protein: recombinant; tags: N-terminal GST; dsDNA, one strand shown
T9 sequence: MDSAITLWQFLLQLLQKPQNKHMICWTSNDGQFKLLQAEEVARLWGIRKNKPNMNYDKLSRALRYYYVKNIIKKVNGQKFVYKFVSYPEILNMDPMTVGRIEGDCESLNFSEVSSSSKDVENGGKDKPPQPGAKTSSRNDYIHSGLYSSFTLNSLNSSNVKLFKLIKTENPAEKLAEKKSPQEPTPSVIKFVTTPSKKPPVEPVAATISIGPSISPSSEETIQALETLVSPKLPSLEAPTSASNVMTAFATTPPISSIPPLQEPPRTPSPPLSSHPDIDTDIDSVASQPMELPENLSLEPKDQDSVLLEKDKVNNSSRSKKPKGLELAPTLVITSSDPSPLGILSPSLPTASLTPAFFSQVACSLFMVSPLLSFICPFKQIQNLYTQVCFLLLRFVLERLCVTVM
Procedure, shortened: as §1

[16] = biological target: T10, ETV2 (Homo sapiens, UniProt O00321 1-342); conditions: protein: recombinant; tags: N-terminal GST; dsDNA, one strand shown
T10 sequence: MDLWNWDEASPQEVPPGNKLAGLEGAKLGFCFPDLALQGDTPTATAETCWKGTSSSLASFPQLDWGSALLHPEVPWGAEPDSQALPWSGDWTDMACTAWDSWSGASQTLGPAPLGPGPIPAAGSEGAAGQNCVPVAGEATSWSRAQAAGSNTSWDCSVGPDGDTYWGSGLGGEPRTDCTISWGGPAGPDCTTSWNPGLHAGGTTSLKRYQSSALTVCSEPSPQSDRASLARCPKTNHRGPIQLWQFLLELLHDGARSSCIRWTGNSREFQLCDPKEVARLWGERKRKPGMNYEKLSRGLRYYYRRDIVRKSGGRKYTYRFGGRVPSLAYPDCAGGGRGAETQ
Procedure, shortened: as §1

[17] = biological target: T11, ELF3 (Homo sapiens, UniProt P78545 1-371); conditions: protein: recombinant; tags: N-terminal GST; dsDNA, one strand shown
T11 sequence: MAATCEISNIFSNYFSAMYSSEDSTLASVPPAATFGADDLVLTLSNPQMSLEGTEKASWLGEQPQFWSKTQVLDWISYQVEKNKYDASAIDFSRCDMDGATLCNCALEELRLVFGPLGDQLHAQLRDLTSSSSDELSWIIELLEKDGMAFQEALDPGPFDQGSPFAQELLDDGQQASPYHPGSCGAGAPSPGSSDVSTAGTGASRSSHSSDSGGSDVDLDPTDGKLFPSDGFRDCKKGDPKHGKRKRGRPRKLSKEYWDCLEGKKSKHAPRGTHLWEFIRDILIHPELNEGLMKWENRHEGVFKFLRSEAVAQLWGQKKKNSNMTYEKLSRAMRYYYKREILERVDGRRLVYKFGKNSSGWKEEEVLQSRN
Procedure, shortened: as §1

[18] = biological target: CRX (Homo sapiens, UniProt O43186 1-299); conditions: protein: recombinant; tags: N-terminal GST; dsDNA, one strand shown
Procedure, shortened: as §1

[19] = biological target: ETV1 (Homo sapiens, UniProt P50549 1-477); conditions: protein: recombinant; tags: N-terminal GST; dsDNA, one strand shown
Procedure, shortened: as §1

Sequence of ETV5 (P41161 whole entry): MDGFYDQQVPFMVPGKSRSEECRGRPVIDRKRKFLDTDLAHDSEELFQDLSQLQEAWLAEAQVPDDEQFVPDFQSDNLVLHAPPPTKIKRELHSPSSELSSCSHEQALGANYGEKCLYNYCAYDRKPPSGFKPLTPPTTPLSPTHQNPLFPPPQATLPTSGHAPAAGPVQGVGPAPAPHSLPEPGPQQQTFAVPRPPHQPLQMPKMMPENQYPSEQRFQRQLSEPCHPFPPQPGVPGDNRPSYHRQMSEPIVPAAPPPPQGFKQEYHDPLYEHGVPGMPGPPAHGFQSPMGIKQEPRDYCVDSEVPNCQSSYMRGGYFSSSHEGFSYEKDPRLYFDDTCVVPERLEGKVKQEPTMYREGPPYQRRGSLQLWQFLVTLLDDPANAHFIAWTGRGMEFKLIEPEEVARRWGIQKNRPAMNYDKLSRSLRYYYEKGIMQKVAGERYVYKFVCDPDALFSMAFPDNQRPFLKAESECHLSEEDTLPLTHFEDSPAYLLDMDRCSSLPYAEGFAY
Sequence of CRX (O43186 whole entry): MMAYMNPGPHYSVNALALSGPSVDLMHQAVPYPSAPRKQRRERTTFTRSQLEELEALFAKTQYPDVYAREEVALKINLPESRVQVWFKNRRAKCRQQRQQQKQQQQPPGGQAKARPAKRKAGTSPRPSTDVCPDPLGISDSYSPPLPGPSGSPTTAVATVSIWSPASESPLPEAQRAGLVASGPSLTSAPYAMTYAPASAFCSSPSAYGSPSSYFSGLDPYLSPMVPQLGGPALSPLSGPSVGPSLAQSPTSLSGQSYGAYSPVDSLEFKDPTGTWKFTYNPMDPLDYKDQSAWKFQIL
Sequence of ETV1 (P50549 whole entry): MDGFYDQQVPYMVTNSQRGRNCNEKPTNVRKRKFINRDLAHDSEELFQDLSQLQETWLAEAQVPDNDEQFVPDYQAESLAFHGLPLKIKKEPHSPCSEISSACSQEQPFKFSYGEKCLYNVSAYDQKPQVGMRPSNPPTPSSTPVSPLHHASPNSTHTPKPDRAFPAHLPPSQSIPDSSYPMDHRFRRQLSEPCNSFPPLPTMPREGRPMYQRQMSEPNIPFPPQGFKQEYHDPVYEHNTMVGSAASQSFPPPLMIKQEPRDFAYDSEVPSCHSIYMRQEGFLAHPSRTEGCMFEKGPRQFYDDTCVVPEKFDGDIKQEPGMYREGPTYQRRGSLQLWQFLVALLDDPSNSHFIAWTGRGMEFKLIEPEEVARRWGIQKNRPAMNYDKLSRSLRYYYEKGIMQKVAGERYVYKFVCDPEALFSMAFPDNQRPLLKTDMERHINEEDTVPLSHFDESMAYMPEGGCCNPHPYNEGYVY
Sequence of ELF4 (Q99607 whole entry): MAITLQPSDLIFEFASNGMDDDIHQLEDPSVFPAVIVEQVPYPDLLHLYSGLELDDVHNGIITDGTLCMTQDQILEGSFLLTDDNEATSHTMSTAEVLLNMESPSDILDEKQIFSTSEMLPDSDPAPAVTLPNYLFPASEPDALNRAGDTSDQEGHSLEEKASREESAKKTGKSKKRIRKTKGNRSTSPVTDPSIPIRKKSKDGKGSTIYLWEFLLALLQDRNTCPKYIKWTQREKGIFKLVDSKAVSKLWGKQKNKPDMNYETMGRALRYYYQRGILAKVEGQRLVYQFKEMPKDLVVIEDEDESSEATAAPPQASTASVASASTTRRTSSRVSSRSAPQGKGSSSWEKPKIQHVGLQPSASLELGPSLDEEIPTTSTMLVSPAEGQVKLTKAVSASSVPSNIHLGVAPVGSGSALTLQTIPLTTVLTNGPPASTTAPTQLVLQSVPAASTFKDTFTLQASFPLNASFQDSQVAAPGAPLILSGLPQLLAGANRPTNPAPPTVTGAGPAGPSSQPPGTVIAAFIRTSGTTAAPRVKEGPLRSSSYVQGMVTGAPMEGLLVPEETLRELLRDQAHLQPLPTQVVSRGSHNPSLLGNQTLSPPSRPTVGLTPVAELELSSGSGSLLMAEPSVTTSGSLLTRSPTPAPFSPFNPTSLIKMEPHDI
Sequence of ELF1 (P32519 whole entry): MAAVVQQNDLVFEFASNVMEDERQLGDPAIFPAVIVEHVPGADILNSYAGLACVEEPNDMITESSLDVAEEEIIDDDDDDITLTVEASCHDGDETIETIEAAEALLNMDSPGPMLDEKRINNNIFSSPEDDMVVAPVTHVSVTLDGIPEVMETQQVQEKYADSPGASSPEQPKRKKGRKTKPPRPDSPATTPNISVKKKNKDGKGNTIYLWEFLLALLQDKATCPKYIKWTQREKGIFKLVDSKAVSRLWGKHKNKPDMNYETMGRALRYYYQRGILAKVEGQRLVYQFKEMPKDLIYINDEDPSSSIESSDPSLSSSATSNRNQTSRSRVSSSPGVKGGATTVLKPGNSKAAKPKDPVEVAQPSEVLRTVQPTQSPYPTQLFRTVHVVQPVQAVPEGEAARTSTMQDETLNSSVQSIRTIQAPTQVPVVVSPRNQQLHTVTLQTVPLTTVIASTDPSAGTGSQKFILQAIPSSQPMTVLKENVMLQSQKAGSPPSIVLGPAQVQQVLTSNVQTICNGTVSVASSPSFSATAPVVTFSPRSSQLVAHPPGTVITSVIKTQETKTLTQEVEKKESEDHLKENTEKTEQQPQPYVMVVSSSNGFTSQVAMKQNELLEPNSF
Sequence of HSF1 (Q00613 whole entry): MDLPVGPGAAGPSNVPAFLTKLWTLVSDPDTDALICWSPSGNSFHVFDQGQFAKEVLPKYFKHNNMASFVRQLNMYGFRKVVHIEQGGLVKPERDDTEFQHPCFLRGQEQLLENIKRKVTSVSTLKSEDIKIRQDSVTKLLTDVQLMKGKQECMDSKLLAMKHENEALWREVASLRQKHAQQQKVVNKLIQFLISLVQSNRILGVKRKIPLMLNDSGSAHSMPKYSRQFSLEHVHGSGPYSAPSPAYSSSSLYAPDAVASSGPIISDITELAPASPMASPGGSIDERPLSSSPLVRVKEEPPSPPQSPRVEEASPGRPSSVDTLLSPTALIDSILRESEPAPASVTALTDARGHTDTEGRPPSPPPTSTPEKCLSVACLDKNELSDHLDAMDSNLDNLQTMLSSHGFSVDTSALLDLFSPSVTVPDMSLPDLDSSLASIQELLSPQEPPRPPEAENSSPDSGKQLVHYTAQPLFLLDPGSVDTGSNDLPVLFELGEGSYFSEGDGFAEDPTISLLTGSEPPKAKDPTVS
Sequence of SPIB (Q01892 whole entry): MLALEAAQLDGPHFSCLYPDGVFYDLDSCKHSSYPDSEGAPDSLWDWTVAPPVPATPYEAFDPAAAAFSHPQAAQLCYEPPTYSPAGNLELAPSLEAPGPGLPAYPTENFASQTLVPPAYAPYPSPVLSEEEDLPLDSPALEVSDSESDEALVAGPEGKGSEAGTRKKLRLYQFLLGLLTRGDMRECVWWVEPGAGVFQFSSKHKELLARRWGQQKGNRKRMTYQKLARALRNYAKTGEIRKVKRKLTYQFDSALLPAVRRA

For TATAGC, the binding signal [1] was 1.2 fold enrichment (6-mer frequency, TF over GST control), the binding signal [2] was 1.22 fold enrichment (6-mer frequency, TF over GST control) and the binding signal [3] was 1.26 fold enrichment (6-mer frequency, TF over GST control). For the same sequence, the binding signal [4] was 1.2 fold enrichment (6-mer frequency, TF over GST control), the binding signal [5] was 1.21 fold enrichment (6-mer frequency, TF over GST control) and the binding signal [6] was 1.17 fold enrichment (6-mer frequency, TF over GST control). For the same sequence, the binding signal [7] was 1.16 fold enrichment (6-mer frequency, TF over GST control), the binding signal [8] was 1.18 fold enrichment (6-mer frequency, TF over GST control) and the binding signal [9] was 1.1 fold enrichment (6-mer frequency, TF over GST control). The binding signal [10] was 1.19 fold enrichment (6-mer frequency, TF over GST control), the binding signal [11] was 1.37 fold enrichment (6-mer frequency, TF over GST control) and the binding signal [12] was 1.17 fold enrichment (6-mer frequency, TF over GST control). The binding signal [13] was 1.31 fold enrichment (6-mer frequency, TF over GST control), the binding signal [14] was 1.15 fold enrichment (6-mer frequency, TF over GST control) and the binding signal [15] was 1.29 fold enrichment (6-mer frequency, TF over GST control). The binding signal [16] was 1.13 fold enrichment (6-mer frequency, TF over GST control), the binding signal [17] was 1.27 fold enrichment (6-mer frequency, TF over GST control) and the binding signal [18] was 1.44 fold enrichment (6-mer frequency, TF over GST control). For the same sequence, the binding signal [19] was 1.13 fold enrichment (6-mer frequency, TF over GST control).
